Measured values from PMC12431657, “Discovery and mechanistic insights of dibenzoylmethane as a broad spectrum inhibitor of coronavirus” (PLOS Pathogens, 2025).
Counter-ions that a name gives are not always drawn. Like-named read-outs stand apart in the source and are kept apart here. The campaign covered roughly 3,300 compounds. About 60 (2%) showed an effect of 50% or more. The sample as a whole holds a higher share of strong results than the screen did.

Test system: HCoV-OC43
Parameters: species or system RD; HTS, protection from HCoV-OC43 induced cell death, luminescent cell viability (CellCounting-Lite 2.0), inhibition rate
Conditions: 24 h post infection, 1 h compound pre-incubation, 10 µM, inhibitor

Row | SMILES | OC43 Inhibition rate [%] | OC43 Inhibition rate (OC43 Inhibition rate, 24 h) [%]
1 | COc1cc([C@@H]2[C@H]3CO[C@@]4(O)C(=O)[C@@H]2C=C([C@H]2Oc5cc(O)cc(O)c5C(=O)[C@@H]2O)[C@@H]34)ccc1O [Silydianin] | -0.1 | –
2 | O=C(/C=C/c1ccccc1)OCc1ccccc1 [Benzyl cinnamate] | 2 | –
3 | O=C(CCCCCCCCc1ccc(O)cc1)c1c(O)cccc1O [Malabaricone B] | 54 | –
4 | O=C(CCc1ccc(O)cc1)c1c(O)cc(O)cc1O [Phloretin] | -0.3 | –
5 | O=C(CCCCCCCCc1ccc(O)c(O)c1)c1c(O)cccc1O [Malabaricone C] | 12.2 | –
6 | CCCCCCCCCCCCCCCCCCCCC [Heneicosane] | -0.3 | –
7 | CO[C@H]1[C@@H](O)[C@H](O[C@@H]2[C@@H](C)O[C@@H](O[C@H]3CC[C@@]4(C)[C@@H](CC[C@@]56O[C@@]57CC[C@@H](C(C)=O)[C@@]7(C)[C@H](OC(C)=O)[C@@H](OC(=O)c5ccccc5)[C@H]46)C3)C[C@H]2OC)O[C@H](C)[C@H]1O [Tenacissoside I] | -4 | –
8 | Cc1ccc(O)c(O)c1 [4-Methylcatechol] | -0.9 | –
9 | COc1cc(O)c(C(=O)/C=C/c2ccccc2)c(OC)c1 [Flavokawain B] | 58.3 | –
10 | COc1cc(O)c(C(=O)/C=C/c2ccccc2)c(O)c1 [Pinostrobin chalcone] | 0 | –
11 | COc1cc(O)c(C(=O)/C=C/c2ccc(O)cc2)c(OC)c1 [Flavokawain C] | 4.2 | –
12 | O=C(N[C@@H](c1ccccc1)[C@@H](O)C(=O)O)c1ccccc1 [N-Benzoyl-(2R,3S)-3-phenylisoserine] | 0.3 | –
13 | C/C=C(/C)C(=O)O [Angelic acid] | -0.3 | –
14 | CCOC(=O)/C=C/c1ccccc1 [Ethyl cinnamate] | -1.2 | –
15 | CC(=O)OC/C1=C\[C@H]2[C@@H](OC(=O)/C=C/c3ccccc3)[C@@H](C)C[C@]2(OC(C)=O)C(=O)/C(C)=C/[C@@H]2[C@H](CC1)C2(C)C [Euphorbia factor L7a] | 75.3 | –
16 | CC(=O)OC/C1=C/C[C@H]2[C@@H](/C=C(\C)C(=O)[C@@]3(OC(C)=O)C[C@H](C)[C@H](OC(=O)c4ccccc4)[C@@H]3[C@H]1OC(C)=O)C2(C)C [Euphorbia factor L7b] | 8.6 | –
17 | COc1cccc(-c2oc3ccccc3c(=O)c2O)c1 [3'-Methoxyflavonol] | -2 | –
18 | O[C@H]1[C@H]2c3cc4c(cc3CN3CC[C@H](C[C@@H]1O)[C@H]23)OCO4 [Dihydrolycorine] | 0 | –
19 | O[C@H]1[C@H]2c3cc4c(cc3CN3CCC(=C[C@@H]1O)[C@H]23)OCO4 [Lycorine] | 60.9 | –
20 | c1cc2c(c3c1CC1c4cc5c(cc4CCN1C3)OCO5)OCO2 (racemic) [(±)-Stylopine] | -0.3 | –
21 | OCc1cccc2ccccc12 [1-Naphthalenemethanol] | 2.9 | –
22 | CC(C)=CCC[C@](C)(O[C@@H]1O[C@H](CO)[C@@H](O)[C@H](O)[C@H]1O)[C@H]1CC[C@]2(C)[C@@H]1[C@H](O)C[C@@H]1[C@@]3(C)CC[C@H](O)C(C)(C)[C@@H]3CC[C@]12C [Ginsenoside C-K] | 38.7 | –
23 | COc1cc(/C=C/C(=O)OC[C@H]2O[C@H](O[C@]3(CO)O[C@H](CO)[C@@H](O)[C@@H]3O)[C@H](O)[C@@H](O)[C@@H]2O)cc(OC)c1O [Sibiricose A1] | 2.3 | –
24 | COc1ccc2cc1Oc1ccc(cc1)C[C@H]1c3cc(c(OC)cc3CCN1C)Oc1c(OC)c(OC)cc3c1[C@H](C2)N(C)CC3 [tetrandrine] | 79.7 | –

Row | SMILES | OC43 Inhibition rate [%] | OC43 Inhibition rate (OC43 Inhibition rate, 24 h) [%]
25 | COc1cc2c3cc1Oc1c(OC)c(OC)cc4c1[C@@H](Cc1ccc(O)c(c1)Oc1ccc(cc1)C[C@@H]3N(C)CC2)N(C)CC4 [Berbamine] | 0 | –
26 | COc1ccc2cc1Oc1ccc(cc1)C[C@H]1c3cc(c(OC)cc3CCN1C)Oc1c(O)c(OC)cc3c1[C@H](C2)N(C)CC3 [Fangchinoline] | 41.6 | –
27 | Oc1ccc(CC2NCCc3cc(O)c(O)cc32)cc1 (centres unmarked) [Higenamine (hydrochloride)] | 0.1 | –
28 | Oc1ccc2[nH]ccc2c1 [5-Hydroxyindole] | 1.1 | –
29 | COc1c2c(cc3oc(CO)cc(=O)c13)O[C@H](C(C)(C)O)C2 [Cimifugin] | 0.3 | –
30 | OC1COC(O)CO1 (centres unmarked) [1,4-Dioxane-2,5-diol] | 1.3 | –
31 | CC(C)c1cc2c(c(O)c1O)[C@@]13CCCC(C)(C)[C@@H]1C[C@@H]2OC3=O [Carnosol] | -0.4 | –
32 | COc1c(C(C)C)cc2c(c1O)[C@@]1(C(=O)O)CCCC(C)(C)[C@@H]1CC2 [12-O-Methylcarnosic acid] | 54.1 | –
33 | CC(C)c1ccc2c(c1)CC[C@H]1[C@](C)(C(=O)O)CCC[C@]21C [Dehydroabietic acid] | -0.5 | –
34 | COc1cc(C=CC(=O)O)cc(OC)c1O (stereo in doubt) [Sinapinic acid] | 1.1 | –
35 | CCn1cc(C(=O)O)c(=O)c2ccc(C)nc21 [Nalidixic acid] | 0.1 | –
36 | NC1CCN(c2nc3c(cc2F)c(=O)c(C(=O)O)cn3-c2ccc(F)cc2F)C1 (centres unmarked) [Tosufloxacin (tosylate hydrate)] | 58.8 | –
37 | O=C(O)C(O)c1ccc(O)c(O)c1 (centres unmarked) [3,4-Dihydroxymandelic acid] | -0.2 | –
38 | CC(C)=CCC/C(C)=C/Cc1cc(-c2coc3cc(O)ccc3c2=O)ccc1O [Corylifol A] | -2.2 | –
39 | CCCC(=O)C(=O)O [2-Oxovaleric acid] | -0.9 | –
40 | COc1ccc(/C=C/C(=O)O)cc1 [4-Methoxycinnamic acid] | – | -0.5
41 | CSCC[C@H](NC(C)=O)C(=O)O [N-Acetyl-L-methionine] | 0.8 | –
42 | C[C@@H]1CC[C@@]2(OC1)O[C@H]1C[C@H]3[C@@H]4CC=C5C[C@@H](O)C[C@@H](O[C@@H]6O[C@H](C)[C@H](O)[C@H](O[C@@H]7OC[C@@H](O)[C@H](O)[C@H]7O)[C@H]6O[C@@H]6O[C@@H](C)[C@H](O)[C@@H](O)[C@H]6O)[C@]5(C)[C@H]4CC[C@]3(C)[C@H]1[C@@H]2C [Ophiopogonin D'] | – | -0.3
43 | C[C@@H]1CC[C@@]2(OC1)O[C@H]1C[C@H]3[C@@H]4CC=C5C[C@@H](O[C@@H]6O[C@H](CO)[C@@H](O)[C@H](O)[C@H]6O[C@@H]6O[C@@H](C)[C@H](O)[C@@H](O)[C@H]6O)CC[C@]5(C)[C@H]4CC[C@]3(C)[C@H]1[C@@H]2C [Prosapogenin A] | -12 | –
44 | C[C@H]1CC[C@@]2(OC1)O[C@H]1C[C@H]3[C@@H]4CC=C5C[C@@H](O[C@@H]6O[C@H](CO)[C@@H](O)[C@H](O[C@@H]7OC[C@@H](O)[C@H](O)[C@H]7O)[C@H]6O[C@@H]6O[C@@H](C)[C@H](O)[C@@H](O)[C@H]6O)CC[C@]5(C)[C@H]4CC[C@]3(C)[C@H]1[C@@H]2C [Liriope muscari baily saponins C] | 66.1 | –
45 | C[C@@H]1CC[C@@]2(OC1)O[C@H]1C[C@H]3[C@@H]4CC=C5C[C@@H](O[C@@H]6O[C@H](CO)[C@@H](O)[C@H](O[C@@H]7O[C@H](CO)[C@@H](O)[C@H](O)[C@H]7O)[C@H]6O[C@@H]6O[C@@H](C)[C@H](O)[C@@H](O)[C@H]6O)CC[C@]5(C)[C@H]4CC[C@]3(C)[C@H]1[C@@H]2C [Gracillin] | 7 | –
46 | C[C@@H]1CC[C@@]2(OC1)O[C@H]1C[C@H]3[C@@H]4CC=C5C[C@@H](O)C[C@@H](O[C@@H]6O[C@H](C)[C@H](O)[C@H](O[C@@H]7OC[C@@H](O)[C@H](O)[C@H]7O)[C@H]6O[C@@H]6O[C@@H](C)[C@H](O)[C@@H](O)[C@H]6O)[C@]5(C)[C@H]4CC[C@]3(C)[C@H]1[C@@H]2C [Ophiopogonin D] | – | 1.6
47 | C[C@@H]1CC[C@@]2(OC1)O[C@H]1C[C@H]3[C@@H]4CC=C5C[C@@H](O)C[C@@H](O[C@@H]6O[C@H](C)[C@H](O)[C@H](O[C@@H]7OC[C@@H](O)[C@H](O)[C@H]7O)[C@H]6O[C@@H]6O[C@H](CO)[C@@H](O)[C@H](O)[C@H]6O)[C@]5(C)[C@H]4CC[C@]3(C)[C@H]1[C@@H]2C [Saponin C, from Liriope muscari] | 66.4 | –
48 | C[S+]([O-])CCCC/C(=N\OS(=O)(=O)O)S[C@@H]1O[C@H](CO)[C@@H](O)[C@H](O)[C@H]1O (some centres unmarked) [Glucoraphanin] | -2.3 | –

Row | SMILES | OC43 Inhibition rate [%] | OC43 Inhibition rate (OC43 Inhibition rate, 24 h) [%]
49 | CC(C)=CCC[C@](C)(O)[C@H]1CC[C@]2(C)[C@@H]1[C@H](O)C[C@@H]1[C@@]3(C)CC[C@H](O)C(C)(C)[C@@H]3[C@@H](O[C@@H]3O[C@H](CO)[C@@H](O)[C@H](O)[C@H]3O[C@@H]3OC[C@@H](O)[C@H](O)[C@H]3O)C[C@]12C [Notoginsenoside R2] | 0.5 | –
50 | CSSSC [Dimethyl trisulfide] | -0.3 | –
51 | COc1ccc2cc3[n+](cc2c1O)CCc1cc2c(cc1-3)OCO2 [Berberrubine (chloride)] | -0.4 | –
52 | CC1(C)O[C@H]1COc1c2ccoc2cc2oc(=O)ccc12 [Oxypeucedanin] | 0.5 | –
53 | C[C@@H]1O[C@@H](O[C@@H]2C(=O)c3c(O)cc(O)cc3O[C@@H]2c2ccc(O)c(O)c2)[C@H](O)[C@H](O)[C@H]1O [Isoastilbin] | 4.2 | –
54 | C/C=C/C[C@@H](C)[C@@H](O)[C@H]1C(=O)N[C@@H](C(C)C)C(=O)N(C)CC(=O)N(C)[C@@H](CC(C)C)C(=O)N[C@@H](C(C)C)C(=O)N(C)[C@@H](CC(C)C)C(=O)N[C@@H](C)C(=O)N[C@H](C)C(=O)N(C)[C@@H](CC(C)C)C(=O)N(C)[C@@H](CC(C)C)C(=O)N(C)[C@@H](C(C)C)C(=O)N1C [Cyclosporin D] | 68 | –
55 | O=C1O[C@H]([C@@H](O)CO)C(O)=C1OP(=O)(O)O [L-Ascorbic acid 2-phosphate (trisodium)] | 9.8 | –
56 | CCCCCCCCCCCCCCCCCCC(=O)O [Nonadecanoic acid] | -0.5 | –
57 | CC(C)=CCC1=CC(=O)c2ccccc2C1=O [Deoxylapachol] | 3.8 | –
58 | CC(C)=CCC1=C(O)C(=O)c2ccccc2C1=O [Lapachol] | 27.9 | –
59 | COC(=O)C1=C(O)c2ccccc2C(=O)[C@]1(CC=C(C)C)C1=CC(=O)c2ccccc2C1=O [Rubipodanone A] | 58.8 | –
60 | Nc1ncnc2c1ncn2[C@@H]1O[C@H](COP(=O)(O)O)[C@@H](O)[C@H]1O [Adenosine monophosphate] | – | 0
61 | C1CCN2C[C@H]3C[C@H](CN4CCCC[C@@H]34)[C@H]2C1 [(+)-Sparteine] | – | 6
62 | C=C(C)[C@H](CC=C(C)C)Cc1c(O)cc(O)c2c1O[C@H](c1ccc(O)cc1O)CC2=O [sophoraflavanone G] | 39.8 | –
63 | C=C(C)[C@H](CC=C(C)C)Cc1c(O)cc(OC)c2c1O[C@H](c1ccc(O)cc1OC)CC2=O [(2S)-2'-Methoxykurarinone] | 98.5 | –
64 | C=C(C)[C@H](CC=C(C)C)Cc1c(O)cc(OC)c2c1O[C@H](c1ccc(O)cc1O)CC2=O [Kurarinone] | 0 | –
65 | CC1(C)CC[C@]2(C(=O)O[C@@H]3O[C@H](CO)[C@@H](O)[C@H](O)[C@H]3O)CC[C@]3(C)C(=CC[C@@H]4[C@@]5(C)CC[C@H](O[C@@H]6O[C@H](C(=O)O)[C@@H](O)[C@H](O)[C@H]6O[C@H]6OC[C@@H](O)[C@H](O)[C@H]6O)C(C)(C)[C@@H]5CC[C@]43C)[C@@H]2C1 [Pseudoginsenoside RT1] | 0.7 | –
66 | O=c1c2cc(O[C@@H]3O[C@H](CO)[C@@H](O)[C@H](O)[C@H]3O)c(O)cc2oc2cc(O)c([C@@H]3O[C@H](CO)[C@@H](O)[C@H](O)[C@H]3O)c(O)c12 [Neomangiferin] | 3 | –
67 | COC[C@@H](Cc1ccc(OC)c(OC)c1)[C@@H](COC)Cc1ccc(OC)c(OC)c1 [Phyllanthin] | 0.2 | –
68 | C/C=C(/C)C(=O)O[C@H]1C(C)=C[C@]23C(=O)[C@@H](C=C(CO)[C@@H](O)[C@]12O)[C@H]1[C@@H](C[C@H]3C)C1(C)C [Ingenol Mebutate] | 1.1 | –
69 | CC1=C[C@]23C(=O)[C@@H](C=C4COC(C)(C)O[C@H]4C2(O)[C@H]1O)[C@H]1[C@@H](C[C@H]3C)C1(C)C (some centres unmarked) [Ingenol-5,20-acetonide] | -2.5 | –
70 | C/C=C(/C)C(=O)O[C@H]1C(C)=C[C@]23C(=O)[C@@H](C=C4COC(C)(C)O[C@H]4[C@]12O)[C@H]1[C@@H](C[C@H]3C)C1(C)C [Ingenol-5,20-acetonide-3-O-angelate] | 69.8 | –
71 | Cc1cc(=O)c2c(O)c3c(cc2o1)OC(C)(C)[C@@H](O[C@@H]1O[C@H](CO)[C@@H](O)[C@H](O)[C@H]1O)C3 [Sec-O-Glucosylhamaudol] | -0.4 | –
